Reference: PubChem BioAssay
Active and inactive are the calls of the source. Unless noted, no rule for the calls is given here.

Assays:
[1] = tested on: XIP peptide (Xip251-270) binding; assay: XIP fragment 251-270 binding compounds – biochemical, small-molecule microarray, fluorescence 635/667 nm, 0.1 µg/mL protein, primary screen (AID 1182); settings: fluorescent protein binding, 635 nm, higher = more signal, called active from +8 up or from −8 down
XIP peptide (Xip251-270) = assay: compounds binding XIP fragment 251-270 – biochemical, small-molecule microarray, fluorescence 635/667 nm, 0.5 µg/mL protein, primary screen (AID 1183); settings: fluorescence 635 nm, higher = more signal
[2] = blood-stage malaria parasite viability loss – strain 3D7, DAPI fluorescence, 100 nL, primary screen (AID 1184);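 also: parasites grown inside human red blood cells in medium with human serum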; settings: P. falciparum 3D7 growth, 3 d, higher = more signal
[3] = molecular target: Homeobox protein Hox-A13 (Mus musculus) (UniProt Q62424); assay: disruptors of Hoxa13 oligonucleotide interaction – biochemical, fluorescence polarization, labeled oligonucleotide, primary screen (AID 1185); settings: Hoxa13:DNA binding, 15 min, higher = more signal, called active from +8 up or from −8 down
Chain of Homeobox protein Hox-A13 (Mus musculus) (Q62424 whole entry, looked up): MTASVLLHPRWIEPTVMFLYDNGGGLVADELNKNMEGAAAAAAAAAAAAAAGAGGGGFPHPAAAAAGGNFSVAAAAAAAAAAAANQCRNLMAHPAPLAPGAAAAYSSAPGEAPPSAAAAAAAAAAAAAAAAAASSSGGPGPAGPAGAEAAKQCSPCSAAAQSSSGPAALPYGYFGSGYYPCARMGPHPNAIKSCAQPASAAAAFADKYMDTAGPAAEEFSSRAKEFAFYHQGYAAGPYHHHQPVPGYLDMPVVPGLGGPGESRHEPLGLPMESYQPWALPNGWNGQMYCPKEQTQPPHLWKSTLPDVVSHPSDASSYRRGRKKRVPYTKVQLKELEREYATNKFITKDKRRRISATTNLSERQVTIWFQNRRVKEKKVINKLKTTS

[4] = blockers of DNA damage checkpoint Chk1 activation – imaging, HeLa, hydroxyurea, phospho-Chk1 antibody, percent positive cells, primary screen (AID 1186); settings: hydroxyurea-induced phospho-Chk1 immunofluorescence imaging, higher = more signal
[5] = blockers of DNA damage checkpoint Chk1 activation – imaging, HeLa, hydroxyurea, phospho-Chk1 nuclear intensity, primary screen (AID 1187); settings: hydroxyurea-induced phospho-Chk1 immunofluorescence imaging, higher = more signal

| Structure (SMILES) | composite z-score [1] | composite z-score (XIP peptide (Xip251-270)) | z-score [2] | z-score [3] | z-score [4] | z-score [5] |
| --- | --- | --- | --- | --- | --- | --- |
| CC[C@@H](O[Si](C#C[Si](C(C)C)(C(C)C)C(C)C)(C(C)C)C(C)C)c1cn([C@H](C)c2ccccc2)nn1 | -0.645 (inactive) | -0.0862 | -0.38 | 0.0519 (inactive) | 0.0891 (inactive) | -0.469 (inactive) |
| C=CCOC(=O)[C@H]1[C@@H]2C(=O)O[C@@H](c3ccccc3)[C@@H](c3ccccc3)N2[C@@H](c2ccc(OCCOC(=O)[C@H]3C[C@H]4C(=O)NCC(=O)N4[C@H]3c3ccc(O)cc3)cc2)[C@]12C(=O)Nc1ccccc12 | 0.758 (inactive) | 0.81 | -1.56 | -0.844 (inactive) | -0.374 (inactive) | 0.182 (inactive) |
| CCCCCCc1nc(-c2ccc(OC)nc2)c(C)c2c1[Si](C(C)C)(C(C)C)OC2 | -0.186 (inactive) | -0.7 | -2.14 | 0.384 (inactive) | -0.531 (inactive) | 0.0171 (inactive) |
| [N-]=[N+]=NCc1ccccc1[C@H]1OC(c2ccc(OCCCO)cc2)=N[C@@]1(Cc1ccccc1N=[N+]=[N-])C(=O)O | 0.107 (inactive) | 0.76 | 0.58 | -4.41 (inactive) | -0.0666 (inactive) | 0.194 (inactive) |
| CN1C(=O)C2C=CC(C(O)c3cccs3)N(N(c3ccccc3)c3ccccc3)C2C1=O (centres undefined) | 0.564 (inactive) | 0.482 | -0.0266 | -4.42 (inactive) | 0.557 (inactive) | -0.499 (inactive) |
| COCCOC(=O)N1C(=O)[C@@]2(c3cc(C#CCC(C(=O)OC)C(=O)OC)ccc31)[C@H](C(N)=O)[C@H]1C(=O)O[C@H](c3ccccc3)[C@H](c3ccccc3)N1[C@@H]2c1ccccc1OCCO | 0.286 (inactive) | 0.575 | -1.93 | -2.49 (inactive) | -0.663 (inactive) | -1.57 (inactive) |
| COCCCNC(=O)[C@@]1(Cc2ccccc2I)c2ccccc2C(=O)N(Cc2ccccc2OC)[C@H]1c1ccc(CO)cc1 | 1.02 (inactive) | 0.0714 | -1.07 | -4.88 (inactive) | -0.14 (inactive) | 0.04 (inactive) |
| COC(=O)Cn1c(C(=O)N(C)C)cc2c1C[C@H]1CN(C(=O)c3ccccc3)[C@@](Cc3ccccc3)(C(=O)OC)[C@@H]21 | -0.0872 (inactive) | 0.661 | 0.645 | -4.29 (inactive) | -0.12 (inactive) | 0.286 (inactive) |
| CO[C@H]1O[C@H](CO)[C@@H](OC(=O)Nc2ccccc2)[C@@H]2OC(=O)[C@@H](Cc3ccccc3)C/C=C/C[C@H](Cc3ccccc3)C(=O)O[C@@H]12 | 0.0585 (inactive) | 0.455 | 0.232 | -0.539 (inactive) | -0.741 (inactive) | -0.467 (inactive) |
| CC(C)C[C@@H]1NC(=O)[C@@H]2C[C@H](C(=O)NCCCCCNC(=O)CS)[C@H](c3ccc(O)cc3)N2C1=O | 0.741 (inactive) | 0.56 | -1.13 | -0.472 (inactive) | 0.581 (inactive) | 0.313 (inactive) |
| C=C(COC)/C(=C/C[C@@H](OC(C)=O)c1cccc(OCCO)c1)c1cnc2ccccc2c1 | 0.281 (inactive) | 0.21 | -3.1 | -5.52 (inactive) | 0.271 (inactive) | -0.181 (inactive) |
| CC1C2C(CCCO)=CC(C3C(=O)N(C(N)=O)C(=O)C23)N1Cc1cccc(OC(F)(F)F)c1 (centres undefined) | 1.51 (inactive) | 0.256 | -0.128 | -7.99 (inactive) | 0.37 (inactive) | 0.181 (inactive) |
| O=C(NCCN1CCOCC1)[C@@H]1c2ccccc2C(=O)N(CC23CC4CC(CC(C4)C2)C3)[C@H]1c1ccc(CO)cc1 | 0.238 (inactive) | 0.771 | -1.32 | -5.14 (inactive) | 0.333 (inactive) | 0.707 (inactive) |
| C=C[C@@H](CO)NS(=O)(=O)c1ccc(Br)cc1 | -0.987 (inactive) | -1.58 | -0.345 | 0.553 (inactive) | -0.734 (inactive) | -0.695 (inactive) |
| C=C(C(=O)CC[C@@H](OC(=O)c1ccccc1-c1ccccc1C(=O)O)c1cccc(OCCO)c1)C(C)C | 0.0145 (inactive) | 0.25 | -2.01 | -4.86 (inactive) | -0.0826 (inactive) | -0.0465 (inactive) |
| CC(C)[Si](C#Cc1ccccc1)(O[C@H](c1ccccc1)c1cn(Cc2ccccc2)nn1)C(C)C | 0.0554 (inactive) | 0.877 | -1.18 | -1.11 (inactive) | 0.0998 (inactive) | 0.124 (inactive) |
| CC(C)[Si]1(C(C)C)OCc2cc(-c3ccc(-c4ccc(Cl)c(Cl)c4)o3)nc(-c3ccc(Oc4ccccc4)cc3)c21 | 0.146 (inactive) | 0.548 | -0.497 | -1.74 (inactive) | 0.0415 (inactive) | -0.0792 (inactive) |

| Structure (SMILES) | composite z-score [1] | composite z-score (XIP peptide (Xip251-270)) | z-score [2] | z-score [3] | z-score [4] | z-score [5] |
| --- | --- | --- | --- | --- | --- | --- |
| Cc1c(NC(=O)/C(C#N)=C/C=C/c2ccc([N+](=O)[O-])cc2)c(=O)n(-c2ccccc2)n1C | 1.97 (inactive) | 0.77 | -0.363 | -4.12 (inactive) | -0.023 (inactive) | 0.501 (inactive) |
| COC(=O)C(CC#Cc1ccc2c(c1)[C@]1(C(=O)N2)[C@H](c2ccc(OCCO)cc2)N2[C@H](c3ccccc3)[C@H](c3ccccc3)OC(=O)[C@H]2[C@@H]1C(N)=O)C(=O)OC | 0.372 (inactive) | 0.657 | -0.983 | -1.34 (inactive) | -0.143 (inactive) | -0.303 (inactive) |
| O=C1N(Cc2ccccc2)c2ccccc2C[C@@]12N=C(c1ccc(OCCCO)cc1)O[C@H]2c1ccccc1 | 1.85 (inactive) | 0.541 | -2.52 | -5.07 (inactive) | 0.134 (inactive) | 0.553 (inactive) |
| COc1cc(CO)cc(I)c1O[C@H]1C=C(C(=O)NCCO)C[C@@H](N(CCN2CCOCC2)C(=O)C2CCCO2)[C@@H]1O (some centres undefined) | 0.0188 (inactive) | 0.0326 | 0.0945 | -1.59 (inactive) | -0.866 (inactive) | -0.723 (inactive) |
| Cc1ccc(S[C@]2(C(=O)NC3CC3)CC(=O)N(C3Cc4ccccc4C3)[C@@H]2c2ccc(CO)cc2I)cc1 | 0.406 (inactive) | 0.559 | -0.396 | -2.46 (inactive) | 0.586 (inactive) | 0.97 (inactive) |
| COc1ccc(C(O)C2C=CC3C(=O)N(C)C(=O)C3N2Nc2ccccc2)cc1 (centres undefined) | 0.488 (inactive) | 0.592 | -0.142 | -3.64 (inactive) | 0.158 (inactive) | -0.0307 (inactive) |
| COc1ccc([Si](C)(C)[C@@H]2[C@@H](CC(=O)N(CCO)Cc3ccccc3)O[C@]3(C(=O)N(Cc4cccc(I)c4)c4ccccc43)[C@H]2C)cc1 | 0.479 (inactive) | 0.252 | -2.86 | -1.79 (inactive) | 0.55 (inactive) | 0.828 (inactive) |
| Cc1ccc(S[C@]2(C(=O)NCCN3CCOCC3)CC(=O)N(C(C)C)[C@@H]2c2ccc(CO)cc2I)cc1 | 0.342 (inactive) | 0.93 | -0.191 | -3.43 (inactive) | -0.395 (inactive) | -0.0483 (inactive) |
| [N-]=[N+]=NCc1ccccc1[C@H]1OC(c2ccc(OCCCO)cc2)=N[C@@]1(CCS(=O)(=O)c1ccccc1)C(=O)NCCN1CCOCC1 | -0.0093 (inactive) | 0.816 | -2.35 | -2.67 (inactive) | -0.0238 (inactive) | -0.0229 (inactive) |
| CC[C@@H](O[Si](C#C[Si](C(C)C)(C(C)C)C(C)C)(C(C)C)C(C)C)c1cn(Cc2cccc(Cl)c2)nn1 | 0.242 (inactive) | -0.0319 | 0.163 | 0.335 (inactive) | 0.212 (inactive) | -0.0184 (inactive) |
| Cc1cccc([C@H]2C[C@H]3C(Br)=C[C@@]2(CO)C(=O)[C@]32CO2)c1 | 1.48 (inactive) | 0.137 | 1.54 | -1.41 (inactive) | -0.272 (inactive) | -0.557 (inactive) |
| O=C1NC(=O)C2C1C=CC(C(O)C1CCCCC1)N2Nc1ccccn1 (centres undefined) | -0.275 (inactive) | 0.27 | 0.582 | -2.17 (inactive) | 1.04 (inactive) | 1.39 (inactive) |
| O=C1O[C@H](c2ccccc2)[C@H](c2ccccc2)N2[C@H]1[C@@H](C(=O)O)[C@]1(C(=O)Nc3ccc(C#CC4(O)CCCCCC4)cc31)[C@H]2c1ccccc1OCCO | 0.168 (inactive) | 0.779 | -0.21 | -5.71 (inactive) | 0.152 (inactive) | 0.579 (inactive) |
| COCCOC(=O)N1C(=O)[C@@]2(c3cc(C#CC4(O)CCCCCC4)ccc31)[C@H](C(N)=O)[C@H]1C(=O)O[C@H](c3ccccc3)[C@H](c3ccccc3)N1[C@@H]2c1ccc(OCCO)cc1 | 1.56 (inactive) | 0.73 | -1.62 | -0.51 (inactive) | -0.0908 (inactive) | -0.524 (inactive) |
| CCCCC(=C=CC[C@@H](O)c1ccccc1OCCO)C[C@@H](O)c1ccccn1 | 0.161 (inactive) | 0.338 | -1.48 | -5.1 (inactive) | -0.0323 (inactive) | -0.123 (inactive) |
| CCCCN1CC=CC23O[C@@H]4/C=C\CCCOC(=O)C4[C@H]2C(=O)N(CCCCCCO)[C@@H]3C1=O (some centres undefined) | 0.723 (inactive) | 0.803 | -0.165 | -4.71 (inactive) | -0.624 (inactive) | -0.137 (inactive) |
| CC1CC/C=C\[C@H]2OC34C=CCN(C(C)C)C(=O)[C@H]3N(C(C)CO)C(=O)[C@@H]4C2C(=O)O1 (some centres undefined) | -0.275 (inactive) | 0.384 | -0.577 | -5.82 (inactive) | -0.829 (inactive) | -0.249 (inactive) |
